Source: PubChem (National Center for Advancing Translational Sciences (NCATS))
IMPase Li cell: IMPase inhibition in cells with lithium potentiation. AID 1457. actives 0.35% (n = 210,000). CHO-M1 cells, IP1 TR-FRET (IP-One), carbachol + lithium. Potency, µM (series often up to 59.4 µM), for the others: top-dose activity, negative = IMPase inhibition, usual class: inhibitors;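 note: IP1 builds up when IMPase is blocked and the TR-FRET signal falls; potency is the fitted concentration of half-maximal effect; plate controls were basal vehicle for no effect and high inhibitor control for full effect; nearly all actives have a fitted effect of over 50% in size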
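Test compounds were applied to CHO-M1 cells previously cultured for 16–30 h at 2000 per well. A small lithium amount accompanied them; after 30 min at 37C, IP1 was quantified by TR-FRET.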
PNC inhibitor: inhibitors of perinucleolar compartment assembly; AID 2417; activity change (PNC), negative = inhibition, % at 10 µM; actives 3.1% (n = 140,000); PC3M PTB-GFP, PNC prevalence imaging, 16 h; hits give low values;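 active = readout at or below -70, meaning at least 70% loss of cells showing the perinucleolar compartment, a nuclear body marking cancer cells; inconclusive = readout between -30 and a set limit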;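 note: plate controls were DMSO wells for no effect and camptothecin positive control wells for full effect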
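PC3M cells stably expressing PTB-GFP, 750–1000 cells/well, treated 16 h at 37 °C with compound (23 nl of library stock), in duplicate. After paraformaldehyde fixation and Hoechst stain, imaged at 20x; PNC prevalence scored by image analysis.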
IMPase inh: membrane-permeable compound that blocks inositol monophosphatase; P97697; CHO-M1 cells, IP1 accumulation, HTRF TR-FRET ratio; inhibition (IP1 accumulation), % at 46.1 µM; 120,000 tested, under 10 active; AID 901; active = well fitted curve in the direction sought with a large enough effect in the signal ratio, not every such curve was filed as active; inconclusive = small, poorly fitted or top-dose-only effect, or a change in a side signal; inactive = no such curve, though single readings can be large or run the other way; the % refers to the signal ratio;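 note: cells stimulated with carbachol in lithium chloride buffer; plate controls were DMSO basal wells for no effect and reference inhibitor wells for full effect; higher means more IMPase inhibition seen as more IP1 and lower FRET ratio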
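Measured: the HTRF emission ratio (665/620 nm) plus the 620 nm donor channel, each fitted to the Hill equation to give AC50. Cells were CHO-M1 given compounds up to 46 uM and a 30 min carbachol stimulation at 37C.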
15-hLO-2 inh: inhibitors of human 15-lipoxygenase 2 (ALOX15B); O15296; purified 15hLO-2, xylenol orange hydroperoxide absorbance; Potency, µM (highest dose often 57.1 µM), without a hit: at the top dose activity change, negative = inhibition, actives largely listed as inhibitors; actives 0.56% (n = 110,000); note: potency is the fitted concentration of half-maximal effect; nearly all actives have a fitted effect of over 60% in size
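Read-out: hydroperoxide product oxidises ferrous iron, measured as xylenol orange complex via the 573-to-405 nm absorbance ratio after 30 min. Reaction: 50 nM enzyme, 15 min compound preincubation, 45 uM arachidonic acid, 90 min RT, Hepes pH 7.5 with Triton X-100.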
12-hLO inh: 12-hLO (ALOX12) enzyme inhibition; P18054; purified 12-hLO, xylenol orange hydroperoxide absorbance; Potency, µM (doses to about 57.1 µM), for inactives: top-dose activity change, negative = inhibition, usual class: inhibitors; actives 0.12% (n = 150,000); AID 1452; note: potency is the fitted concentration of half-maximal effect; nearly all actives have a fitted effect of over 55% in size
Target sequence (P18054 whole entry, looked up): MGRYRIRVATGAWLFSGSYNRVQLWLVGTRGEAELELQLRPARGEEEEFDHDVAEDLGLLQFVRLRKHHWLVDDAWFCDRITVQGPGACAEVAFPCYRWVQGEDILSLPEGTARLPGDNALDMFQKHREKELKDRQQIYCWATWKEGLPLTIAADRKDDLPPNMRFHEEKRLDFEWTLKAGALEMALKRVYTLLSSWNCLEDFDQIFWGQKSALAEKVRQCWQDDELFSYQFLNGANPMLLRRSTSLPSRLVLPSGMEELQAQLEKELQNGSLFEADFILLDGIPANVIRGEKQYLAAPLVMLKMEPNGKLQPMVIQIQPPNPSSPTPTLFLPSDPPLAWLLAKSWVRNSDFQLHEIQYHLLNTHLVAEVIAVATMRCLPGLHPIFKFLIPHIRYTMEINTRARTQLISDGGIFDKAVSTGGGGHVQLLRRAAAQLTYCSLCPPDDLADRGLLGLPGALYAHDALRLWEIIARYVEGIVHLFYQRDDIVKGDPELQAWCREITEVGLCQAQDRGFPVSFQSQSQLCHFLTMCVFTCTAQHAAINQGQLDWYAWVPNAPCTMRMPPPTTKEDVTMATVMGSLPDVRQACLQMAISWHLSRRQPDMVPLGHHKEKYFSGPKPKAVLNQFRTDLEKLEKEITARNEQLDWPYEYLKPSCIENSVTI
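150 nM 12hLO, 25 mM Hepes pH 7.0 + 0.01% Triton X-100; cpd preinc 15 min RT; 40 uM arachidonic acid, 30 min RT; Fe-XO 30 min; A573/A405 ratio as read-out.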
HPGD block: inhibitors of human 15-hydroxyprostaglandin dehydrogenase (HPGD) | actives 4.3% (n = 150,000) | purified HPGD, NADH fluorescence kinetic, PGE2 substrate | AID 894 | Potency, µM, without a hit: at the highest dose activity change, negative = inhibition, hits mostly inhibitors; active = well fitted inhibition curve with a large enough effect, not every such curve was filed as active; inconclusive = small, poorly fitted or top-dose-only effect, or another doubt; inactive = no such curve, though single readings can be large or run the other way; note: potency is the fitted concentration of half-maximal effect
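20 nM HPGD preincubated 15 min at room temperature with compound in 50 mM Tris-HCl pH 8, 0.01% Tween 20. Started with 1 mM NAD+ and 30 uM prostaglandin E2; NADH fluorescence (360/450 nm) read 5 times over 30-s intervals, last minus first.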
Starred values were filed as active, the others as inactive; ? = inconclusive; . = no result shown; ! = not confirmed by another sample; [ ] = dose if it differs, or a comment. An excerpt weighted towards active compounds, which were near 5.4% of everything screened. Unless noted, calls come from the whole dose curve; as a rule, active = well fitted curve in the direction sought with a large enough effect; inconclusive = small, poorly fitted or top-dose-only effect, or another doubt; inactive = no such curve, though single readings can be large; an effect the other way counts as inactive or inconclusive. Unless noted, % is set by controls: 0 for no effect and ±100 for the full control effect.

SMILES | IMPase Li cell | PNC inhibitor | IMPase inh | 15-hLO-2 inh | 12-hLO inh | HPGD block
Cc1ccc(-n2c(CSc3nc(C)cc(C)n3)nnc2SCC(=O)N2CCCC2)cc1 | -8%[38.3 µM] | -100* | -2 | 6% | -7% | 3%
CC1CCN(C(=O)CSc2nncn2C)CC1 | 0%[38.3 µM] | -27 | -7 | -2% | -2% | 3%
CN(C)S(=O)(=O)c1cccc(-c2cn3cc(Cl)ccc3n2)c1 | 5%[38.3 µM] | -83* | -5 | 0% | -2% | ?
Cc1c(Cl)cccc1NC(=S)NCCC(c1ccccc1)c1ccccc1 | 16% | ? | . | . | 7.9µM* | -19%
Cc1cc(=O)oc2cc(OCC(=O)NCCc3nc4ccccc4[nH]3)ccc12 | -11%[38.3 µM] | -87* | 8 | 24% | 19% | ?
O=C(Nc1ccccc1)C1CCCN(S(=O)(=O)c2ccc(-n3cnnn3)cc2)C1 (stereo not given) | 13%[38.3 µM] | -21 | -2 | -2% | 4% | -9%
Cc1ccc(/C=N\NC(=O)Cc2cccn2C)o1 | 10% | . | . | . | . | .
COc1ccccc1N(CC(=O)Nc1cc(C)on1)S(=O)(=O)c1ccc(Cl)cc1 | 35%[38.3 µM] | -13 | 1 | -5% | -3% | 14µM*
CCc1nnc(NC(=O)CSc2ncnc3c2cnn3-c2ccc(OC)cc2)s1 | 10µM* | 54 | -1 | ? | -23% | ?
OCCCNCc1ccncc1 | -1% | . | . | -3%[11.4 µM] | 1%[11.4 µM] | -6%
NCCSCCC(=O)O | -2% | . | . | -5%[11.4 µM] | -1%[11.4 µM] | -10%
CCOC(=O)c1nc2sc3c(c2c(=O)[nH]1)CCCC3 | -3%[38.3 µM] | -86* | -4 | -1% | -3% | ?
Cc1nc(NC2CCCCC2)c2nc(-c3ccccc3)n(CCCN3CCOCC3)c2n1 | -5% | . | . | 13% | 2% | ?
COc1cc2oc(=O)c(Br)c(C)c2c(OC)c1OC | 13µM* | -15 | ? | -9% | 1% | -13%
CCCCn1c(SCC(=O)NC(C)CC)nc2ccc(N3CCOCC3)cc2c1=O (stereo not given) | 11µM* | -24 | -6 | -6% | -24% | ?
Cc1noc(NC(=O)Nc2ccccc2F)c1C#N | -6% | . | . | 3%[11.4 µM] | 3%[11.4 µM] | -1%
CCCCC/C=C\C/C=C\CCCCCCCC(=O)O | -12% | . | . | 7% | -4% | 8.9µM*!
Cc1nn(C)c(C(=O)NNC(=S)NCC(C)C)c1Cl | -8% | -114* | . | . | 0% | -9%
O=C(NCc1cccs1)C1CCN(c2ccc(S(=O)(=O)N3CCOCC3)cc2Cl)CC1 | 13%[38.3 µM] | -124* | 7 | -5% | -6% | -21%
Cc1ccc(C)c(/C(O)=C2\C(=O)C(=O)N(CCCN3CCOCC3)C2c2cccnc2)c1 (stereo not given) | 29%[38.3 µM] | 11 | 4 | -4% | 3% | -16%
COc1ccccc1NC(=O)CN1CCC(n2nnc3cc(F)ccc32)CC1 | -1%[38.3 µM] | 49 | 5 | 10% | -7% | -4%
CCOC(=O)N1CCC(N2C(=O)c3ccc(C(=O)NCc4ccco4)cc3C2=O)CC1 | 20% | -119* | 5 | . | 5% | -12%
O=C(O)[C@@H]1[C@H](C(=O)O)[C@H]2C(=O)C=C[C@H]1N2Cc1ccccc1 | 10% | . | . | -4%[11.4 µM] | -2%[11.4 µM] | -6%
CS(=O)(=O)Nc1cccc(-c2ccc3ncnc(NCc4cccnc4)c3c2)c1 | 16% | . | . | 1% | 2% | 25µM*
C[C@H]1C(O)[C@@]23CCC4C5(C=[N+](CCO)C[C@]4(C)CCC5)C2C[C@@H]1C3 (stereo not given in full) | 1% | . | . | . | . | -3%
SMILES | IMPase Li cell | PNC inhibitor | IMPase inh | 15-hLO-2 inh | 12-hLO inh | HPGD block
CC(C)(C)c1ccc(OCC(=O)O)c(Cl)c1 | -14% | . | . | -3%[11.4 µM] | -3%[11.4 µM] | -6%
CCCC1O[C@@H]2C[C@H]3[C@@H]4CCC5=CC(=O)C=C[C@]5(C)C4[C@@H](O)C[C@]3(C)[C@]2(C(=O)CO)O1 (stereo not given in full) | -12% | . | . | . | . | -14%
CCCCCCOc1ccc(C(CC(=O)O)C(N)=O)cc1 (stereo not given) | -8%[38.3 µM] | -104* | -12 | -10% | 0% | -8%
O=C(NC(=S)N1CCN(c2ccccn2)CC1)c1ccccc1 | -1% | -92* | . | . | -3% | -9%
COc1cccc(N2C(=O)CC(Nc3ccc(N4CCOCC4)cc3)C2=O)c1 (stereo not given) | 22%[38.3 µM] | -6 | 2 | 13µM* | ? | -2%
O=[N+]([O-])c1ccc(O)c(N=Cc2sc3ccccc3c2O)c1 | 34% | 15 | . | . | -4% | 14µM*
CC1=C(C(=O)OCc2ccccc2)C(c2ccccc2)NC(=O)N1CCCCCC(=O)O (stereo not given) | 6% | -80* | . | -13% | -1% | -10%
CCCCNC(=O)c1ccccc1Cl | 3%[38.3 µM] | -22 | -2 | 5% | 2% | 8.9µM*
CCC1(CC)Cc2ccccc2C(Nc2c(C)n(C)n(-c3ccccc3)c2=O)=N1 | 43%[38.3 µM] | 4 | 10 | -2% | -2% | -10%
CC(=O)Nc1ccc(S(=O)(=O)Oc2ccc(C(=S)N3CCC(O)CC3)cc2)cc1 | -4% | 23 | . | . | -3% | 32µM*
O=C(NCCCO)c1ccc(CSc2nc3ccccc3[nH]2)cc1 | 8% | . | . | . | . | .
CC(C)c1ccc(Cn2ccc3c4c(N)nc(NC5CC5)nc4ccc32)cc1 | 11% | . | 3 | 24% | -3% | ?
Cc1ccsc1/C=N/n1c(-c2ccncc2)n[nH]c1=S | 1% | 18 | . | . | -2% | 28µM*
NC(N)=N[C@H](CCC(=O)O)C(=O)O | . | . | 5 | 3% | -2% | .
O=C(c1cnccn1)N1CCC2(CC1)CN(Cc1cc(C(F)(F)F)cc(C(F)(F)F)c1)C2 | 17% | . | . | 32% | 4% | -1%
CC(N)CN (stereo not given) | 23% | . | . | -4% | -1% | -10%
COc1cccc(-c2nc(N(C)Cc3ccco3)c3ccccc3n2)c1 | 19% | . | . | -14% | . | .
Cc1ccc(SCCNC(=O)c2cccc([N+](=O)[O-])c2C)cc1 | 5%[38.3 µM] | 17 | 6 | -4% | -7% | 25µM*
CCOC(=O)/C(=C/c1ccccc1)NC(=O)c1ccco1 | 8% | -81* | ? | . | -7% | -9%
COc1ccc(-c2nc3ccccc3n3c(-c4cccc(C)c4)c4c(=O)n(C)c(=O)n(C)c4c23)cc1 | . | . | 0 | . | . | .
Cc1nn(C(=O)c2ccc(Cl)cc2)c(C)c1Sc1ccc(Cl)cc1 | . | . | -10 | . | . | .
CN(C)Cc1nc(-c2cn(C)c3ccccc23)no1 | 8% | . | . | . | . | .
COc1ccccc1-c1nc(SCC(=O)Nc2ccc(C)c(C)c2)n[nH]1 | . | . | 0 | . | . | .
CC(C)C[C@@H](CC(=O)N[C@H](CC(=O)N[C@@H]1CCCC[C@H]1C(=O)N[C@H](CC(=O)N[C@@H](CCC(=O)O)CC(=O)O)Cc1c[nH]c2ccccc12)C(C)C)NC(=O)[C@@H]1CCCC[C@H]1N | 5% | . | . | . | -4% | -5%
CCOC(=O)CSc1nnc(CSc2nc3sc4c(c3c(=O)[nH]2)CCCC4)n1-c1ccccc1 | -5%[38.3 µM] | 67 | 3 | ? | 7% | 14µM*
Cc1cc(C)nc(SCC(=O)c2ccc(O)cc2O)n1 | -4%[38.3 µM] | -92* | 1 | 3% | 1% | -19%
CCOC(=O)CC(=O)Nc1ccc(C(=O)OCC)cc1 | 14%[38.3 µM] | 2 | 10 | -6% | 3% | -12%
